Screening data as filed in PubChem.
Compounds with a hit are over-represented: about 12% of the library has one in this group of screens.
HP1b binding inh: inhibitors of HP1-beta chromodomain binding to methylated histone tails; AID 540317; P83916; AlphaScreen HP1-beta / biotin-H3K9me3 peptide binding; Potency, µM (titrated, usually from 114 µM), actives largely listed as inhibitors; actives 0.56% (n = 390,000); note: nearly all actives have a fitted effect of over 70% in size
Target sequence (P83916 whole entry, looked up): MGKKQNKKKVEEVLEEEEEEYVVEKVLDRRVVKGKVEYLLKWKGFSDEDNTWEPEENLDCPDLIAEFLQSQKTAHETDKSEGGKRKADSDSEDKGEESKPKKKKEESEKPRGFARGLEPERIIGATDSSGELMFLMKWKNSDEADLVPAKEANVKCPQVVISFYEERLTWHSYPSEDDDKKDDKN
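Compound inhibition of the preformed complex between 50 nM HP1-beta and 50 nM biotinylated H3K9me3 peptide was read by AlphaScreen. Buffer was PBS pH 7.4 with 0.01% Tween-20. Incubations ran 30 min at room temperature, with 10 ug/mL donor/acceptor beads.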
Sfp PPTase inh: inhibitors of Bacillus subtilis Sfp phosphopantetheinyl transferase; Q9F4F7; Biochemical Sfp PPTase activity, qHTS; Potency, µM, hits mostly inhibitors; actives 3.5% (n = 310,000); AID 1490;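 note: the enzyme is Sfp with the accession as filed and its product quenches rhodamine fluorescence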
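Reaction rates are the 30-min fluorescence difference (ex 525, em 598 nm) in wells containing 15 nM Sfp, 5 uM rhodamine-CoA and 12.5 uM BHQ-2-YbbR at pH 7.6 with 10 mM MgCl2.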
BAZ2B inh: BAZ2B (human) inhibition | AlphaScreen BAZ2B-H3K14Ac peptide displacement | actives 4.4% (n = 360,000) | Q9UIF8 | Potency, µM (doses to about 114 µM), usual class: inhibitors; note: nearly all actives have a fitted effect of over 60% in size
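AlphaScreen luminescence quantifies BAZ2B engagement of H3K14Ac peptide; the protein and biotinylated peptide are both at 50 nM final, buffer PBS pH 7.4 with 0.01% Tween-20, all steps at room temperature.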
G9a block: inhibitors of human histone lysine methyltransferase G9a; Potency, µM (highest dose often 102 µM), most hits filed as inhibitors; Q96KQ7; actives 8.8% (n = 350,000); G9a H3K9 monomethylation, AlphaScreen, 2 h; note: nearly all actives have a fitted effect of over 75% in size
Target sequence (Q96KQ7 913-1193 limits assumed): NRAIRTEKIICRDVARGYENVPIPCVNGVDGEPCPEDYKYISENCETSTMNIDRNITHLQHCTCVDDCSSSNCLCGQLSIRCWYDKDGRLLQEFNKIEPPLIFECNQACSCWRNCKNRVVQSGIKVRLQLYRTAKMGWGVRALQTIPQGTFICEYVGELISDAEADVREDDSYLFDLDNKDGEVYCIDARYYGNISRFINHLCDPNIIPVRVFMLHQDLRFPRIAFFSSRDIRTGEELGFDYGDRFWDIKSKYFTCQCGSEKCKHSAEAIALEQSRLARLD
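Methyltransferase reactions run at room temperature for 2 h (20 nM enzyme, 500 nM biotin-H3K9 peptide, 20 uM SAM) after a 15 min compound preincubation; product detected by AlphaScreen beads and anti-H3K9me1 antibody.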
L3MBTL1 inh: inhibitors of human L3MBTL1. AlphaScreen L3MBTL1–H3K9me1 peptide binding. Potency, µM (doses to about 57.1 µM), most hits filed as inhibitors. Q9Y468. actives 0.66% (n = 230,000); note: nearly all actives have a fitted effect of over 60% in size
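L3MBTL1 50 nM + b-AHA-H3(1-15)K9me1 75 nM, 30 min RT; compound added, 30 min RT; streptavidin donor/Ni-chelate acceptor beads 10 ug/mL each final, 30 min RT dark; AlphaScreen read.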
JMJD2A Tudor inh: inhibitors of human JMJD2A Tudor domain. O75164. AlphaScreen JMJD2A-Tudor / H3K4me3 peptide binding. Potency, µM (series often up to 114 µM), actives largely listed as inhibitors. actives 4.4% (n = 390,000); note: nearly all actives have a fitted effect of over 50% in size
Numbers stand for hits; 0 = inactive; ? = inconclusive; - = no result shown; [ ] = dose if it differs, or a comment. Calls come from the whole dose curve; as a rule, active = well fitted curve in the direction sought with a large enough effect; inconclusive = small, poorly fitted or top-dose-only effect, or another doubt; inactive = no such curve, though single readings can be large; an effect the other way counts as inactive or inconclusive.

SMILES	HP1b binding inh	Sfp PPTase inh	BAZ2B inh	G9a block	L3MBTL1 inh	JMJD2A Tudor inh
CCn1nnnc1SCC(=O)c1cc(OC)ccc1OC	0	0	0	?	0	0
CCOc1ccc(/C=N/N(C)c2ccccc2)cc1OC	?	0	31.6µM	50.1µM	-	44.7µM
O=C(NC1=C(NC2CCS(=O)(=O)C2)C(=O)c2ccccc2C1=O)c1ccccc1 (stereo unspecified)	0	35µM	?	3.5µM	0	?
CCN(CC)S(=O)(=O)c1ccc2oc(Nc3ccc(OC)cc3)nc2c1	0	0	0	0	-	0
COCCn1nnnc1C(C(C)C)N1CCOCC1 (stereo unspecified)	0	0	0	79µM	0	0
Cc1cc(C)c[n+](-c2[nH]c(=O)sc2/C=N/N=C(\N)[S-])c1	0	25.1µM	?	39.8µM	0	0
Cc1cc(C2=NNC(=NCCc3ccccc3)SC2)c(C)n1CC1CCCO1 (stereo unspecified)	?	50µM	0	35µM	-	50µM
COc1ccc(N2CCN(C(CNC(=O)CC(C)C)c3ccc4c(c3)OCO4)CC2)cc1 (stereo unspecified)	0	-	0	11.2µM	-	?
Cc1sc2ncnc(Nc3ccc(N4CCOCC4)cc3)c2c1-c1ccccc1	0	?	?	28.2µM	0	35.5µM
Cc1ccc(CN(Cc2ccco2)C(=S)NCC(=O)O)cc1	0	0	0	31.6µM	0	0
CC(C)n1c(=S)[nH]c2c1c(=O)[nH]c(=O)n2C	10µM	10µM	?	?	0	2µM
COc1ccccc1C1C(C(=O)c2cc3ccccc3o2)=C(O)C(=O)N1c1cc(C)on1 (stereo unspecified)	0	0	0	50µM	-	0
O=C(COc1ccc2c(c1)CCC2)N1CCc2ccccc21	?	0	0	0	0	40µM
COc1ccccc1C(=O)O/N=C1/CCCc2c1ccc(OC)c2[N+](=O)[O-]	0	0	0	50.1µM	0	0
CCn1ccnc1CN(C)Cc1cn(-c2ccccc2)nc1-c1ccc(OC)cc1F	0	0	0	?	0	40µM
CN(C)S(=O)(=O)c1cccc(-c2csc(N/N=C/c3ccco3)n2)c1	?	14µM	35µM	0[12.7 µM]	0	?
CC1CCCC(C)N1C(=O)Cc1ccccc1 (stereo unspecified)	0	0	0	0[12.7 µM]	-	0
CC(C)CN(C(=O)COC(=O)c1cccn1C)c1c(N)n(Cc2ccccc2)c(=O)[nH]c1=O	0	0	0	0	-	0
COc1ccc(N2C(=O)c3ccc(C(=O)Nc4ccc(NC(C)=O)cc4)cc3C2=O)cc1	0	0	0	0	-	0
Cc1ccc2c(c1)c1c(n2CC(O)CNC(CO)(CO)CO)CCCC1 (stereo unspecified)	0	0	?	50.1µM	-	?
Cc1ccc(NC(=O)Cn2c(=O)n(Cc3ccccc3)c(=O)c3c(C)c(C(=O)N(C)C)sc32)c(C)c1	0	-	0	0	-	0
O=C(CNC(=O)C1CCCCC1)OCC(=O)c1ccc2c(c1)CCC2	0	-	-	-	-	0
CSCC(=O)N1CCc2ccc(NC(=O)c3ccccc3Cl)cc2C1	0	0	0	0[0.501 µM]	0[2.29 µM]	0
O=C(CNc1ccccc1)c1ccc([N+](=O)[O-])cc1	0	50µM	?	4.5µM	0	0
CCc1nc(SCC(=O)c2cccs2)c2oc3ccccc3c2n1	0	35µM	0	0	0	0
SMILES	HP1b binding inh	Sfp PPTase inh	BAZ2B inh	G9a block	L3MBTL1 inh	JMJD2A Tudor inh
CC(C)(C)[C@H]1C=C(C(=O)NCc2ccccc2)O[C@@H](OCCCCO)C1	0	-	-	-	-	0
CC1(C)CC(NC(=O)c2ccccn2)CC(C)(C)N1O	0	0	50.1µM	?	0	?
O=C(COc1ccc(Cl)cc1)Nc1nnc(C2=COCCO2)o1	0	0	20µM	0	-	3.5µM
O=C(COc1ccc(F)cc1Cl)Nc1nc(-c2ccccn2)cs1	-	-	0	?	0	-
CCOC(=O)c1sc(NC(=O)c2c(C)nn(Cc3ccccc3)c2C)cc1C	0	0	0	50.1µM	0	0
CC1=C(C(=O)N2CCOCC2)C(c2cccc(C)c2)NC(=S)N1 (stereo unspecified)	0	0	0	0	0	0
N#Cc1ccsc1NC(=O)C1=COCCO1	0	-	0	0[12.7 µM]	0	0
C=CCOc1ccc(C2/C(=C(\O)c3ccc4c(c3)CC(C)O4)C(=O)C(=O)N2CCN2CCOCC2)cc1OCC (stereo unspecified)	0	0	79µM	20µM	-	35µM
NC(=O)/C=C\C(=O)Nc1cccc(C(F)(F)F)c1	0	0	0	10µM	0	0
Cc1ccc(CN2CCN(/N=C/c3ccc(C(F)(F)F)cc3)CC2)cc1	?	0	0	0	0	?
COc1cc(SC)ccc1C(=O)OCC(=O)N1CCN(C(C)=O)CC1	0	-	0	0[0.501 µM]	0	0
CC/C(C)=N/NS(=O)(=O)c1ccc(C)c([N+](=O)[O-])c1	0	?	0	?	-	0
COc1ccc([N+](=O)[O-])cc1NS(=O)(=O)c1cc(C(=O)NCc2cccnc2)ccc1Cl	0	-	0	0[2.33 µM]	0	0
Cc1ccc(CNC(=O)c2cc(=O)c3cc(C)cc(C)c3o2)cc1	0	-	0	0	-	0
COc1ccc(/C=C2\SC(N)=NC2=O)cc1	0	0	0	0	0	0
O=C(O)Cc1cc(F)c(S(=O)(=O)N2CCN(S(=O)(=O)c3ccc4c(c3)OCCO4)CC2)cc1F	-	-	-	-	-	0
COCCNc1nnc(Cc2ccc(OC)c(OC)c2)c(=O)[nH]1	0	0	0	0	-	0
CC(N)(C(=O)O)c1cccc(CC(=O)O)c1 (stereo unspecified)	-	0	-	0	-	-
Cc1ccc(C)c(CSc2nnc(-c3ccccn3)n2N)c1	0	0	-	0	0	39.8µM
Cc1cccc(OCC(=O)Nc2ccc(NC(=O)c3ccco3)cc2)c1	0	0	0	0	-	0
Cc1ccc2cc(CN(C(=O)c3ccco3)c3cccc(C)c3C)c(=O)[nH]c2c1	0	32µM	0	?	0	0
COc1ccc(CCNC(=O)c2sc(=S)n(C)c2N)cc1	0	?	0	?	0	0
Cc1c(C)n(Cc2ccc(F)cc2)c2ccc(C(=O)N3CCN(c4ccccn4)CC3)cc12	0	0	?	32µM	-	?
COc1ccc(C2=NN(C(=O)CSc3nnc(C)n3C)C(c3ccco3)C2)cc1 (stereo unspecified)	0	0	0	50µM	0	0
